Several values for one entry are separate records, joined by “and”; a condition that tells them apart may be missing. Identical values can stand only once. Inconclusive results are not listed. Activity calls are given as the source filed them.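 The calls were made as follows, unless noted: active = normalized viability below 100% at a tested concentration; inactive = the rest.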
How the values were obtained:
[1] = growth inhibition of DIPG glioma cells, dose response, cell-based, SU-DIPG-XVII, MIPE5.0, CellTiter-Glo, qHTS (AID 1347060; cut-off not given, nearly all actives have AC50 up to about 26 µM;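 as to AC50: cells exposed to compound for 48 hours before viability readout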); conditions: SU-DIPG-XVII viability, CellTiter-Glo ATP luminescence
[2] = growth inhibition of DIPG glioma cells, dose response, cell-based, JHH-DIPG-1, MIPE4.0, CellTiter-Glo, qHTS (AID 1347062; cut-off not given, nearly all actives have AC50 up to about 27 µM;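 as to AC50: cells exposed to compound for two days before readout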); conditions: JHH-DIPG-1 viability, CellTiter-Glo ATP luminescence
[3] = growth inhibition of DIPG glioma cells, dose response, cell-based, SU-DIPG-XIII, MIPE5.0, CellTiter-Glo, qHTS (AID 1347064; cut-off not given, nearly all actives have AC50 up to about 23 µM;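 as to AC50: cells exposed to compound for 48 hours before the viability read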); conditions: SU-DIPG-XIII viability, CellTiter-Glo ATP luminescence
[4] = viability loss in pontine glioma line – cell-based, SU-DIPG-XXV, MIPE5.0, CellTiter-Glo, qHTS, dose response (AID 1347065; cut-off not given, nearly all actives have AC50 up to about 26 µM;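 also: cells exposed to compound for 48 hours before ATP readout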); conditions: CellTiter-Glo ATP luminescence
[5] = JHH-DIPG-1 glioma cell viability, MIPE5.0 library, CellTiter-Glo luminescence, qHTS (AID 1347067; cut-off not given, nearly all actives have AC50 up to about 26 µM;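 also: cells exposed to compound for 48 hours before readout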); conditions: JHH-DIPG-1 glioma viability, CellTiter-Glo ATP luminescence
[6] = SU-DIPG-XXV glioma cell viability, MIPE5.0 library, qHTS (AID 1347068; cut-off not given, nearly all actives have IC50 up to about 30 µM;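 as to IC50: cells exposed to compound for 48 hours before viability readout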)
[7] = sensitizers of A549 cells to miR-34 induction, primary screen, imaging, A549 dox-inducible miR-34, nuclei and caspase counts (AID 1347080;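 active = compounds whose cell count with miR-34 switched on is under 0.7 times the count with it off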); conditions: A549 miR-34 inducible, Hoechst nuclei count, 48 h
[8] = survival rescue of mitochondrial mutant cells in low glucose, primary screen, MELAS cybrids, Rieske KO mouse fibroblasts, CellTiter-Glo (AID 1508586;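 active = mean z-score across replicates of 1.96 or higher in either the MELAS or the Rieske mutant cell line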;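 also: z relative to plate mean and SD of compound and empty wells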)
[9] = SU-DIPG-VI glioma cell viability, MIPE4.0 library, CellTiter-Glo luminescence, qHTS (AID 1347066; cut-off not given, nearly all actives have AC50 up to about 30 µM;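 also: cells exposed to compound for 48 hours before readout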); conditions: CellTiter-Glo ATP luminescence
[10] = modifiers of HSF1 nuclear foci, imaging, Selleck Cancer Library (AID 1347162; in the data active = plate-normalised HSF1 focus index below about 0.46); conditions: human cells, at 10 µM; SSMD: measured here: HSF1 foci SSMD mean; cell count: measured here: cell number; plate-normalised HSF1 focus index: stronger effect = lower value
[11] = ovarian cancer cell viability with rucaparib, profiling panel, oncology-focused library, rucaparib conditional (AID 1508598); conditions: patient-derived ovarian cancer cells, CellTiter-Glo viability, 144 h, stronger effect = lower value
[12] = stronger effect = lower value, cell number ratio, induced over uninduced
[13] = measured here: relative caspase fold change +Dox/-Dox
[14] = measured here: total cells with miR-34 induction, stronger effect = lower value
[15] = measured here: total cells without miR-34 induction
[16] = MELAS cybrid survival, CellTiter-Glo 48 h, stronger effect = higher value
[17] = Rieske KO mouse fibroblast survival, CellTiter-Glo 72 h
[18] = at 0.000305 µM, OCI-C5x cells, with rucaparib 10 µM, 100% = cells with rucaparib alone
[19] = at 0.000305 µM, OCI-C5x cells, without rucaparib
[20] = at 0.000305 µM, OCI-P5x cells, with rucaparib 20 µM, 100% = cells with rucaparib alone
[21] = at 0.000305 µM, OCI-P5x cells, without rucaparib
[22] = at 0.00122 µM, OCI-C5x cells, with rucaparib 10 µM, 100% = cells with rucaparib alone
[23] = at 0.00122 µM, OCI-C5x cells, without rucaparib
[24] = at 0.00122 µM, OCI-P5x cells, with rucaparib 20 µM, 100% = cells with rucaparib alone
[25] = at 0.00122 µM, OCI-P5x cells, without rucaparib
[26] = at 0.00488 µM, OCI-C5x cells, with rucaparib 10 µM, 100% = cells with rucaparib alone
[27] = at 0.00488 µM, OCI-C5x cells, without rucaparib
[28] = at 0.00488 µM, OCI-P5x cells, with rucaparib 20 µM, 100% = cells with rucaparib alone
[29] = at 0.00488 µM, OCI-P5x cells, without rucaparib
[30] = at 0.0195 µM, OCI-C5x cells, with rucaparib 10 µM, 100% = cells with rucaparib alone
[31] = at 0.0195 µM, OCI-C5x cells, without rucaparib
[32] = at 0.0195 µM, OCI-P5x cells, with rucaparib 20 µM, 100% = cells with rucaparib alone
[33] = at 0.0195 µM, OCI-P5x cells, without rucaparib
[34] = at 0.0781 µM, OCI-C5x cells, with rucaparib 10 µM, 100% = cells with rucaparib alone
[35] = at 0.0781 µM, OCI-C5x cells, without rucaparib
[36] = at 0.0781 µM, OCI-P5x cells, with rucaparib 20 µM, 100% = cells with rucaparib alone
[37] = at 0.0781 µM, OCI-P5x cells, without rucaparib
[38] = at 0.313 µM, OCI-C5x cells, with rucaparib 10 µM, 100% = cells with rucaparib alone
[39] = at 0.313 µM, OCI-C5x cells, without rucaparib
[40] = at 0.313 µM, OCI-P5x cells, with rucaparib 20 µM, 100% = cells with rucaparib alone
[41] = at 0.313 µM, OCI-P5x cells, without rucaparib
[42] = at 1.25 µM, OCI-C5x cells, with rucaparib 10 µM, 100% = cells with rucaparib alone
[43] = at 1.25 µM, OCI-C5x cells, without rucaparib
[44] = at 1.25 µM, OCI-P5x cells, with rucaparib 20 µM, 100% = cells with rucaparib alone
[45] = at 1.25 µM, OCI-P5x cells, without rucaparib
[46] = at 5 µM, OCI-C5x cells, with rucaparib 10 µM, 100% = cells with rucaparib alone
[47] = at 5 µM, OCI-C5x cells, without rucaparib
[48] = at 5 µM, OCI-P5x cells, with rucaparib 20 µM, 100% = cells with rucaparib alone
[49] = at 5 µM, OCI-P5x cells, without rucaparib

CS(=O)(=O)Oc1ccc2c(NC(N)=O)c(C(=O)c3ccc(Cl)cc3Cl)oc2c1
inactive: outcome [1] | outcome [3] | outcome [4] | outcome [5] | outcome [6]
active: AC50 [2] 2.35 µM

COc1ccc2c(c1)c(C1=C(c3c[nH]c4ccccc34)C(=O)NC1=O)cn2CCCN(C)C
4170 and 4590: cell count [7, 14]
0.481 and 1.22: fold change [7, 13]
-0.0818: z-score [8, 17]
inactive: fold change [7, 12] 0.91 and 0.965 | z-score [8, 16] -0.592
active: AC50 [1] 20.9 µM | AC50 [2] 16.6 µM | AC50 [4] 20.9 µM | AC50 [5] 20900 nM | IC50 [6] 29.5 µM
4580 and 4760: cell count [7, 15]

C=CC[N+]1([C@H]2C[C@H]3[C@@H]4CC[C@H]5C[C@H](O)[C@@H](N6CCOCC6)C[C@]5(C)[C@H]4CC[C@]3(C)[C@H]2OC(C)=O)CCCC1
-0.444: z-score [8, 17]
10700: cell count [7, 15]
1.54: fold change [7, 13]
inactive: outcome [1] | outcome [2] | outcome [3] | outcome [5] | outcome [6] | fold change [7, 12] 0.847 | z-score [8, 16] 0.124
9100: cell count [7, 14]

COCCOc1ccc2c(c1)ncn2-c1ccc2cccc(N3CCC(N)CC3)c2n1
inactive: fold change [7, 12] 1.1 | z-score [8, 16] 0.564
1320: cell count [7, 15]
1460: cell count [7, 14]
0.953: fold change [7, 13]
-2.41: z-score [8, 17]
active: AC50 [1] 11.8 µM | AC50 [2] 9.35 µM | AC50 [3] 9340 nM | AC50 [4] 11.8 µM | IC50 [6] 18.6 µM

CN[C@H]1CCc2cc(OC)c(OC)c(OC)c2-c2ccc(OC)c(=O)cc21
active: AC50 [1] 0.105 µM | AC50 [2] 0.0148 µM | AC50 [3] 132 nM | AC50 [4] 0.166 µM | AC50 [5] 148 nM | IC50 [6] 0.148 µM

COc1cc2c(cc1OC)CC(=O)N(CCCN(C)C[C@H]1Cc3cc(OC)c(OC)cc31)CC2
inactive: outcome [1] | outcome [2] | outcome [3] | outcome [4] | outcome [9] | outcome [5] | outcome [6]

CS(=O)(=O)c1ccc(C(=O)Nc2ccc(Cl)c(-c3ccccn3)c2)c(Cl)c1
0.712 and 0.902: fold change [7, 13]
2.58: SSMD [10]
inactive: outcome [1] | outcome [2] | outcome [3] | outcome [4] | outcome [9] | outcome [5] | outcome [6] | fold change [7, 12] 0.865 and 0.901 | plate-normalised HSF1 focus index [10] 1.15 | z-score [8, 16] 0.265 and -0.383 | viability [11, 18] 124% | viability [11, 19] 125% | viability [11, 21] 106% | viability [11, 22] 126% | viability [11, 23] 125% | viability [11, 24] 103% | viability [11, 25] 102% | viability [11, 26] 125% | viability [11, 27] 124% | viability [11, 28] 106% | viability [11, 30] 115% | viability [11, 31] 117% | viability [11, 32] 107% | viability [11, 33] 102% | viability [11, 34] 123% | viability [11, 35] 116% | viability [11, 36] 106% | viability [11, 37] 103% | viability [11, 38] 125% | viability [11, 39] 127% | viability [11, 40] 108% | viability [11, 41] 104% | viability [11, 42] 133% | viability [11, 43] 116% | viability [11, 44] 108% | viability [11, 45] 104% | viability [11, 46] 158% | viability [11, 47] 149%
10200 and 7460: cell count [7, 15]
active: viability [11, 20] 92.5% | viability [11, 29] 97.6% | viability [11, 48] 97.4% | viability [11, 49] 99.8%
7240: cell count [10]
0.641 and 0.534: z-score [8, 17]
8790 and 6720: cell count [7, 14]

C[C@@H]1CN(Cc2ccc(F)cc2)[C@@H](C)CN1C(=O)c1cc2c(C(=O)C(=O)N(C)C)cn(C)c2cc1Cl
inactive: outcome [1] | outcome [2] | outcome [3] | outcome [6]

CN(C(Cc1ccc(OS(=O)(=O)c2cccc3cnccc23)cc1)C(=O)N1CCN(c2ccccc2)CC1)S(=O)(=O)c1cccc2cnccc12 (stereo unspecified)
inactive: outcome [1] | outcome [2] | outcome [3] | outcome [9] | outcome [5] | outcome [6] | fold change [7, 12] 0.886 and 0.945 | z-score [8, 16] -0.441
4980 and 6920: cell count [7, 15]
1.12 and 0.338: fold change [7, 13]
-1.42: z-score [8, 17]
4410 and 6540: cell count [7, 14]

CCC(C)SSc1ncc[nH]1 (stereo unspecified)
active: AC50 [1] 14.8 µM | AC50 [2] 23.5 µM | AC50 [4] 11.8 µM | AC50 [9] 26.4 µM

COc1ccc(S(=O)(=O)Nc2cccnc2Nc2ccc(O)cc2)cc1
inactive: fold change [7, 12] 1.24 | plate-normalised HSF1 focus index [10] 1.07 | z-score [8, 16] 0.679 | viability [11, 18] 111% | viability [11, 19] 122% | viability [11, 20] 117% | viability [11, 21] 128% | viability [11, 22] 119% | viability [11, 23] 133% | viability [11, 24] 118% | viability [11, 25] 119% | viability [11, 26] 119% | viability [11, 27] 133% | viability [11, 28] 112% | viability [11, 29] 121% | viability [11, 30] 113% | viability [11, 31] 128% | viability [11, 32] 108% | viability [11, 33] 122% | viability [11, 34] 110% | viability [11, 35] 134% | viability [11, 36] 111% | viability [11, 37] 111%
active: AC50 [1] 0.263 µM | AC50 [2] 0.166 µM | AC50 [3] 468 nM | AC50 [5] 468 nM | IC50 [6] 10.5 µM | viability [11, 38] 58.8% | viability [11, 39] 76.1% | viability [11, 40] 94.4% | viability [11, 41] 28.4% | viability [11, 42] 50% | viability [11, 43] 49.6% | viability [11, 44] 72.9% | viability [11, 45] 23% | viability [11, 46] 43.3% | viability [11, 47] 62% | viability [11, 48] 70.9% | viability [11, 49] 17.9%
962: cell count [7, 15]
7150: cell count [10]
1190: cell count [7, 14]
-0.295: z-score [8, 17]
1.94: SSMD [10]
0.79: fold change [7, 13]

Source: PubChem BioAssay
